Source: PubChem BioAssay
Rows were chosen to be rich in hits. Some 10% of all compounds tested hit in one or more screens of this group.
G9a block: qHTS Assay for Inhibitors of Histone Lysine Methyltransferase G9a. G9a H3K9 monomethylation, AlphaScreen, 2 h. Histone-lysine N-methyltransferase EHMT2 (Homo sapiens), Q96KQ7. Potency, µM (titrated, usually from 102 µM), inactives show top-dose activity, negative = inhibition, most hits filed as inhibitors. 350,000 tested, 8.8% active; also: % is scaled to controls: 0 for no effect and ±100 for the full control effect; nearly all actives have a fitted effect of over 75% in size
Target sequence (Q96KQ7 913-1193 limits assumed): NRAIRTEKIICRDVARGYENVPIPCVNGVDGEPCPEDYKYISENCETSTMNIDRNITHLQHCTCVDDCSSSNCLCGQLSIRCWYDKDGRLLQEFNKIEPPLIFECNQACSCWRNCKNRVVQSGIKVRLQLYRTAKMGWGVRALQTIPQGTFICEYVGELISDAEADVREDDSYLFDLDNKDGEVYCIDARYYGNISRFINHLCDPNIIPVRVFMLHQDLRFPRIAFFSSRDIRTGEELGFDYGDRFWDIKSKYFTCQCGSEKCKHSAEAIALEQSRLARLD
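G9a (20 nM) preincubated 15 min RT with compounds, then 500 nM biotinylated H3K9 peptide and 20 uM SAM added; 2 h RT reaction. Monomethyl-H3K9 product detected by AlphaScreen with anti-H3K9me1 antibody, streptavidin donor and anti-rabbit IgG acceptor beads.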
L3MBTL1 inh: qHTS Assay for the Inhibitors of L3MBTL1; Potency, µM (highest dose often 57.1 µM), without a hit: at the top dose activity, negative = inhibition, usual class: inhibitors; AlphaScreen L3MBTL1–H3K9me1 peptide binding; AID 485360, 2010; 230,000 tested, 0.66% active; also: % is scaled to controls: 0 for no effect and ±100 for the full control effect; nearly all actives have a fitted effect of over 60% in size
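L3MBTL1 50 nM + b-AHA-H3(1-15)K9me1 75 nM, 30 min RT; compound added, 30 min RT; streptavidin donor/Ni-chelate acceptor beads 10 ug/mL each final, 30 min RT dark; AlphaScreen read.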
GLS inh: qHTS for Inhibitors of Glutaminase (GLS). GLS enzymatic activity, qHTS titration. Potency, µM (titrated, usually from 45.5 µM), for inactives: top-dose activity change, negative = inhibition, hits mostly inhibitors. 410,000 tested, 0.21% active; also: % is scaled to controls: 0 for no effect and ±100 for the full control effect
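Assay buffer: 45 mM KH2PO4 pH 8.2, 0.02% Tween-20. hKGA acts on L-glutamine (1 mM solution added); product glutamate is reported by an oxidase/peroxidase Amplex Red coupling, with fluorescence taken at baseline and 30 min.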
BAZ2B inh: qHTS Assay for Inhibitors of BAZ2B; Potency, µM (doses to about 114 µM), for the others: top-dose activity change, negative = inhibition, most hits filed as inhibitors; 360,000 tested, 4.4% active; AlphaScreen BAZ2B-H3K14Ac peptide displacement; AID 504333, 2011; also: % is scaled to controls: 0 for no effect and ±100 for the full control effect; nearly all actives have a fitted effect of over 60% in size
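Multi-concentration screen (max 110 uM) measuring displacement of acetylated histone H3 peptide from BAZ2B by AlphaScreen, using 50 nM protein, 50 nM peptide and 10 ug/mL streptavidin donor plus Ni-chelate acceptor beads.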
HP1b binding inh: HTS for Inhibitors of HP1-beta Chromodomain Interactions with Methylated Histone Tails | AID 540317, 2011 | Potency, µM (doses to about 114 µM), for the others: at the top dose activity change, negative = inhibition, hits mostly inhibitors | 390,000 tested, 0.56% active | Chromobox protein homolog 1 (Homo sapiens), P83916 | AlphaScreen HP1-beta / biotin-H3K9me3 peptide binding; also: nearly all actives have a fitted effect of over 70% in size
Target sequence (P83916 whole entry, looked up): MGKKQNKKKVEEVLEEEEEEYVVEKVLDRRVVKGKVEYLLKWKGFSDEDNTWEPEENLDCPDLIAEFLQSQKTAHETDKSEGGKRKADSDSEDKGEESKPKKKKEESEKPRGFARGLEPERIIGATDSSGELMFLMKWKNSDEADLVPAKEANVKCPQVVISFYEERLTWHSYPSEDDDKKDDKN
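HP1-beta protein (50 nM final) preincubated 30 min at room temperature with biotinylated H3(1-18)K9me3 peptide (50 nM) in PBS pH 7.4, 0.01% Tween-20, then compound added for 30 min. AlphaScreen streptavidin donor/nickel chelate acceptor beads (10 ug/mL final), 30 min dark, luminescence read.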
JMJD2A Tudor: qHTS Assay for Inhibitors of JMJD2A-Tudor Domain; Lysine-specific demethylase 4A (Homo sapiens), O75164; AlphaScreen JMJD2A-Tudor / H3K4me3 peptide binding; Potency, µM (highest dose often 114 µM), for inactives: top-dose activity change, negative = inhibition, most hits filed as inhibitors; 390,000 tested, 4.4% active; AID 504339, 2011; also: % is scaled to controls: 0 for no effect and ±100 for the full control effect; nearly all actives have a fitted effect of over 50% in size
The depositor's hits bear a star; ? = inconclusive; · = not tested or not shown; [ ] = another dose, or the depositor's remark. Calls follow the shape of the dose curve; as a rule, active = well fitted curve in the direction sought with a large enough effect; inconclusive = small, poorly fitted or top-dose-only effect, or another doubt; inactive = no such curve, though single readings can be large; an effect the other way counts as inactive or inconclusive. Potency is read from the fitted curve at half-maximal effect.

SMILES	G9a block	L3MBTL1 inh	GLS inh	BAZ2B inh	HP1b binding inh	JMJD2A Tudor
CC1=NN(c2ccccc2)C(=O)/C1=C/C=C/C=C/N(C)C	18µM*	·	-5%	13µM*	?	?
Cc1ccc(SCCN2CCN(C)CC2)cc1	50µM*	-2%	9%	-25%	15%	-13%
O=C1CCN=C(Nc2ccc(F)cc2)N1Cc1ccccc1	40µM*	·	-3%	?	35%	-19%[57.1 µM]
COc1ccccc1NC(=O)CN1CCN(C2c3ccccc3-c3ccccc32)CC1	·	-5%	4%	-37%	-7%	-30%
COc1cccc(NC(=O)Cn2c(CCC(=O)O)ccc2-c2cccs2)c1	-7%	·	4%	-22%	-14%	-20%
Cc1cc(=O)oc2cc(NC(=O)c3ccc(OC(F)F)cc3)ccc12	-10%	·	1%	-9%	17%	-34%
Cc1cc(/C([O-])=C(/C(=S)Nc2ccccc2)[n+]2ccccc2)c(C)n1-c1ccccc1	50µM*	·	11%	?	?	·
CCc1ccc(-n2nc(C)c3c(C(=O)Nc4cc(OC)cc(OC)c4)cc(C)nc32)cc1	-4%[59 µM]	·	-9%	20%[57.1 µM]	23%	-3%
CCn1c(SCC(=O)c2ccccc2)nnc1-c1cccnc1	-8%	-3%	-2%	-17%	23%	-13%
COc1ccc(C2(N3CCN(c4cc(C)ccc4C)CC3)C(=O)c3ccccc3C2=O)cc1	?	·	4%	?	-15%	?
Cn1c(-c2ccc(Br)o2)nc2ccccc21	-10%[59 µM]	-3%	7%	-34%	20%	-15%
Cc1cc(OCCOCCNC(C)C)cc(C)c1Cl	?	·	-1%	79µM*	-18%	3.2µM*
O=C(O)c1cccc(-n2cccc2C=C2C(=O)c3ccccc3C2=O)c1	50µM*	·	-10%	?	-8%	?
NC(=O)C1CCN(c2nc(-c3cccc(Cl)c3)cs2)CC1	-33%[12.7 µM]	-12%	23%	?	20%	-26%
O=C(NN=Cc1c(O)ccc2ccccc12)c1ccc2c(c1)OCO2	·	3%	1%	·	36%	-16%
CCc1ccc(NC(=O)CCS(=O)(=O)c2cccc3nsnc23)cc1	40µM*	·	5%	-7%	9%	-18%
O=C1c2ccccc2NC(c2cccc(O)c2)N1Cc1ccco1 (stereo unspecified)	6%[59 µM]	-7%	8%	-18%	-1%[57 µM]	-14%[57.1 µM]
CCOC(=O)C1=NN(N=O)C2(CC(=O)N(c3cc(C)cc(C)c3)C2=O)C1 (stereo unspecified)	4.5µM*	·	-6%	-9%	10%	-34%
O=C(CSc1nc2ccccc2n1CCc1ccccc1)N1CCOCC1	50µM*	-12%	-14%	6%	39%	-3%
O=C(CCCn1c(=S)[nH]c2cc3c(cc2c1=O)OCO3)N1CCN(c2ncccn2)CC1	?	3%	-11%	-30%	66%	?
CC(/C=C/c1ccco1)=N/NC(=O)c1ccc(C)nc1	-20%	·	7%	-16%	9%	-23%
CC(C)N(Cc1ccccc1)C(=S)Nc1cccnc1	17%[59 µM]	8%	6%	-7%	13%	-8%
Cc1ccc(-c2c3c([nH]c(=S)c2C#N)CCCC3)o1	4.5µM*	?	?	50µM*	?	40µM*
COc1ccccc1OCC(=O)Nc1oc(-c2ccccc2)c(-c2ccccc2)c1C#N	-45%[59 µM]	30%[11.4 µM]	12%	-10%	-10%	?
COc1ccccc1NS(=O)(=O)c1cc(N2Cc3ccccc3C2=N)ccc1N1CCOCC1	14µM*	-15%	-14%	·	?	?
SMILES	G9a block	L3MBTL1 inh	GLS inh	BAZ2B inh	HP1b binding inh	JMJD2A Tudor
COc1ccc(/C=C2\CCc3ccccc3C2=O)cc1OC	?	-1%	-5%	-32%	3%	-26%
S=c1[nH]nc(-c2ccc3ccccc3n2)n1-c1ccccc1Cl	?	-11%	0%	3%	-6%[57 µM]	?
CCc1ccccc1NC1=NCC(=O)N1Cc1ccccc1	45µM*	-25%	15%	79µM*	32%	0%
CSc1ncc(C(=O)Nc2ccccc2C(F)(F)F)c(-c2ccccc2)n1	24%[59 µM]	·	-4%	33%	44%	-22%
COC(=O)c1scc(-c2ccc(C)cc2)c1S(=O)(=O)N1CCN(c2cccc(Cl)c2)CC1	-25%[59 µM]	·	-2%	-20%	7%	-23%
Cc1nc2nc(SCC(=O)c3ccc([N+](=O)[O-])cc3)[nH]c2cc1Br	20µM*	8%	-6%	4%	0%	?
O=C(C[n+]1cc(Br)cc2ccccc21)c1ccc(Cl)cc1	50µM*	·	2%	-29%	-20%	?
Cc1ccc(O)c(N=CC2=C(O)c3ccccc3C2=O)c1	32µM*	?	-2%	40µM*	-33%	?
CCOc1ccccc1NC(=O)c1nc(SC(C)C)ncc1Cl	56%[59 µM]	·	-5%	27%	50%	9%
CCNc1oc(COc2ccccc2F)nc1C#N	40µM*	-6%	-5%	-28%	27%	-14%
CC(=O)n1c(Cl)c(NC(=O)CCl)c2ccccc21	?	·	-7%	45µM*	26%	-3%
CC1CN(C(=O)N2CCC(C(=O)NCc3ccccc3F)CC2)c2cc(Cl)ccc2O1 (stereo unspecified)	?	·	-3%	?	6%	-30%
CC1CC=CC2C1C(=O)N(Cc1ccccc1)C2c1ccc(-c2ccoc2)cc1F (stereo unspecified)	·	·	·	·	34%	-23%
Cc1ccc(OCCn2c(SCCO)nc3c(N)ncnc32)cc1	1%	·	-14%	1%	13%	6%
CC1CCN(Cc2cc(=O)oc3ccc(C(C)C)cc23)CC1	24%	·	-1%	17%	104%	56%
O=C(CN1CCN(c2ccccn2)CC1)N(c1ccccc1)c1ccc2ccccc2c1	50µM*	?	1%	?	-36%	-19%[11.4 µM]
CCOc1ccc(-c2nc(Cn3c(=O)cc(-c4ccccc4)c4c(C)nn(C)c43)c(C)o2)cc1	-2%[59 µM]	·	-3%	-1%	11%	-11%
CN1CCN(c2ncc3nc(-c4cccs4)c(=O)n(CCC#N)c3n2)CC1	11%[0.501 µM]	·	·	·	·	·
O=c1[nH]c(-c2ccccn2)nc(C(F)(F)F)c1Br	14%	?	4%	28µM*	1%	18µM*
O=C(Nc1ccccc1N1CCCCC1)c1ccc(-c2cccc(Cl)c2)o1	-1%[59 µM]	-8%	7%	-21%	14%	2%
